Plk1 PBD FP: Plk1 (human) PBD binding inhibition; hit rate 0.13% among 97,000; inhibition, %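 (tested at about 20 µM)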; AID 693; Plk1 PBD phosphopeptide binding, fluorescence polarization; in the data active = inhibition above about 34%, passing the limit was not always enough
Pyk2 oligo antag: blocks oligomerization of human Pyk2 in cells; Q14289; Q293 cells, Pyk2 FERM NanoBiT luminescence; stronger effect = lower value; z-score (the deposit names both 25 µM and 10 µM); hit rate 0.83% among 99,000; AID 1347419;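 active = Z-score of -3 or lower, scaled per plate to the spread of control and sample wells; inactive = z-score above -3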;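 note: negative z-score means lost luminescence so less FERM oligomerization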
Cav32 inh: human Cav3.2 channel inhibition, primary screen; O95180; Cav3.2-expressing cells, Fluo-4 calcium fluorescence FDSS; stronger effect = lower value; B-score at 10 µM; hit rate 4% among 100,000;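 active = single-dose well whose peak fluorescence ratio is a statistical outlier from its plate by either plate-standardised score or position-corrected B-score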
DAT uptake mod: modulates human dopamine transporter uptake under cocaine; Q01959; LLC-PK1 hDAT cells, [14C]-dopamine uptake with cocaine IC80; actives deviate in either direction; B-score at 10 µM; hit rate 1.3% among 110,000; AID 449768;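 active = Z score or B-score, a plate-position-corrected score, falls beyond the plate's 99.7% confidence bounds, in either direction; inactive = both scores lie inside the 99.7% bounds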;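 note: scored against the spread of the other compound wells on the same plate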
SDO1 yeast rescue: restores growth of sdo1-depleted yeast; S. cerevisiae sdo1-depleted JHY4D growth rescue, OD600 30 h; stronger effect = higher value; pdr5 snq2 efflux-pump mutant strain; z-score at 10 µM; hit rate 0.21% among 140,000;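 active = z-score above 3 at both the 24 hr and the 30 hr optical density reads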;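 note: z-score against mean and SD of all compound wells on the same plate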
PLK1 kinase inh: blocks human PLK1 kinase activity; P53350; recombinant PLK1 kinase, TR-FRET peptide phosphorylation; inhibition, % at 10 µM; hit rate 0.53% among 97,000; AID 619;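 active = inhibition of 50% or more in the single-concentration screen; inactive = inhibition below 50%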;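 note: 0% = DMSO max control and 100% = H-89 dihydrochloride min control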
Numbers without * were called inactive; x = no result given. Hits are enriched below; roughly 4.7% of the tested compounds scored in any of these assays.

SMILES	Plk1 PBD FP	Pyk2 oligo antag	Cav32 inh	DAT uptake mod	SDO1 yeast rescue	PLK1 kinase inh
O=C(CSc1nnc(Cc2cccs2)n1Cc1ccco1)Nc1cccc(Cl)c1	-17	0.12	-3.5	-0.42	-0.41	-10
COc1cc(OC)cc(C(=O)Nn2cc(C(=O)Nc3c(F)cccc3F)c3ccccc3c2=O)c1	x	x	x	x	0.32	x
O=C(O)CCCCCCCCCCCc1ccccc1	x	x	-1.9	0.029	x	x
O=C(CC1(O)C(=O)Nc2ccccc21)c1ccccc1 (stereo not given)	-12	x	0.042	0.064	-0.33	65*
COc1ccccc1NC(=S)NC(=O)c1ccc(Cn2cc(Br)cn2)cc1	x	x	x	x	-1	x
O=[N+]([O-])c1nn(-c2ccc3c(c2)OCCO3)n(O)c1=Nc1ccc(Cl)cc1	9	-3.4*	-2.2	-0.78	-2.8	-6
COc1cc(OC)cc(C(=O)N2c3ccc(F)cc3CCC2C)c1 (stereo not given)	-20	-1.2	-4.6*	1.8	-0.99	1
COc1cc(C)c(C(C)C)cc1S(=O)(=O)n1cnc(C)c1	x	x	-4.8*	-1.6	-1.6	x
CC(C)c1ccccc1NC1=CC(=O)CC(C)(C)C1	x	x	x	x	-0.85	x
COC(=O)c1ccc(CSc2nnc(NC(=O)C3CC(=O)N(c4ccc5c(c4)OCCO5)C3)s2)cc1 (stereo not given)	x	x	x	x	-1.2	x
COc1cccc(N2C(=O)C(Cc3c[nH]c4ccccc34)NC2=S)c1 (stereo not given)	x	x	x	x	-0.17	x
CC1(C)Cc2c(sc3c2C2=NCCN2C=N3)CO1	11	-0.47	0.48	-0.48	x	57*
Cc1nn(-c2ccccc2)c(Cl)c1C(=O)Nc1nnc(C2CCCC2)s1	x	-0.61	-5*	1.5	-0.03	x
COc1ccc(C(=O)NCc2nnc(SCC(=O)N3CCc4ccccc43)n2Cc2ccccc2)cc1	x	x	x	x	-0.15	x
O=C(CNc1ccccc1)N/N=C/c1ccc([N+](=O)[O-])cc1	x	x	x	x	-0.18	x
CCOC(=O)c1c(C)[nH]c(C(=O)COC(=O)C(C)N2C(=O)C3CCCCC3C2=O)c1C (stereo not given)	1	-1.7	-3.2*	1.6	-0.5	-9
CSc1nccc(Oc2ccc(C#N)cc2)n1	x	x	x	x	-0.48	x
Cc1ccc(S(=O)(=O)c2c(N)n(Cc3ccco3)c3nc4ccccc4nc23)cc1	-21	0.33	-4.2	0.44	-1.3	-1
COc1ccc(C2CC(=O)C3=C(C2)Nc2ncnn2C3c2ccccc2C)c(OC)c1 (stereo not given)	x	-3.6*	-2.7	-1	-0.53	x
COc1ccc(/C=C/C(=O)NC(=S)NNC(=O)Cc2cccs2)cc1	13	-0.62	x	x	-0.47	-14
COc1ccccc1CN(Cc1nc2ccccc2c(=O)[nH]1)C(=O)Nc1ccc(C)cc1	18	-1.9	-4.3*	-0.093	-1.8	-19
O=C(N/N=C/c1ccc2cccc(OCc3ccccc3)c2n1)c1ccc(Br)cc1	-3	-2.4	-4*	x	-1.1	-11
O=C(c1ccccc1)N1CN2CN(C(=O)c3ccccc3)CC([N+](=O)[O-])(C2)C1	x	x	x	x	0.16	x
N#Cc1cc2c(nc1SCc1ccccc1)CCCCC2	-17	-0.46	-0.81	-0.032	0.13	-6
CCn1c(CNc2ccc(Cl)cc2)nnc1SCC(=O)OC1CCCCC1	-10	0.43	-8.4*	0.45	-0.64	-5
SMILES	Plk1 PBD FP	Pyk2 oligo antag	Cav32 inh	DAT uptake mod	SDO1 yeast rescue	PLK1 kinase inh
Cn1nc([N+](=O)[O-])nc1Oc1ccc(C(C)(C)C)cc1	x	1.3	x	x	0.07	x
CCOc1ccccc1OCCOc1ccccc1OC(C)C	12	1.2	-5.4*	-0.15	-0.03	-16
O=C(c1ccco1)N(CCC(c1ccccc1)c1ccco1)Cc1ccccc1 (stereo not given)	x	x	x	x	-0.29	x
Cc1ccc(CN2C(=O)C(C)(C)Oc3ccc(C(=O)N4CCCCC4)cc32)cc1	-9	-1.2	-5.2*	1.6	-0.98	-9
CCCCc1nc(NCCNC(=O)c2ccccc2)c(C#N)c2c1CSC(C)(C)C2	-5	-0.27	-4.5*	0.19	-2.1	2
O=C(CO/N=C\c1ccccc1)Nc1ccccc1C(=O)N1CCOCC1	x	x	x	x	0.78	x
CCOC(=O)c1c(C)nc2sc(C(=O)Nc3ccc(OC)cc3)c(N)c2c1-c1ccc(OC)cc1	-15	-2.4	-4.8*	-0.67	-0.54	-14
CCOc1ccc(-c2c[n+]3c(n2-c2ccccc2)CCCCC3)cc1	x	x	x	x	1.8	x
COc1ccc(CC(=O)Nc2cccc(S(=O)(=O)N3CCCCCC3)c2)cc1OC	x	x	x	x	0.08	x
CCc1cccc2c(SC(C)C(=O)NCC3CCCO3)nc(-c3ccccc3)nc12 (stereo not given)	-20	-0.03	-2	-0.85	-0.55	-14
O=C(CN1C(=O)c2ccccc2C1=O)N1CCCCC1	-10	-0.23	0.66	-0.8	0.78	-11
C/C(=N/OCO/N=C(/C)c1ccc(F)cc1)c1ccc(F)cc1	x	-0.67	x	x	-0.99	x
COc1ccc(/C=C/C(=O)NC(=S)NNC(=O)c2ccco2)cc1	-21	-0.5	-5.3*	0.023	-0.04	-6
c1ccc2c(N3CCCC3)nc(-c3ccncc3)nc2c1	5	-0.9	0.71	1.1	-2.1	-5
N#CC1=C(N)NC(SCC(=O)c2ccccc2)=C(C#N)C12CCCC2	x	x	x	x	0.87	x
COc1cccc(CNC(=O)CSCc2cnn(-c3ccccc3)c2-n2cccc2)c1	-19	-0.48	-5.3*	-0.097	-0.3	-9
COc1cc(OC)c(NC(=O)CS(=O)(=O)Cc2nc(-c3ccc(C)cc3)oc2C)cc1Cl	1	x	-4.9*	0.18	-0.96	-17
Cc1nc(NC(=O)CSc2nnc(Cn3nnc4ccccc43)n2C)sc1C	x	x	x	x	1.2	x
Cc1ccc(S(=O)(=O)N2CCN(C(=O)N3CCOCC3)C2C(C)C)cc1 (stereo not given)	-20	-0.2	-0.42	-0.016	0.45	-14
Cc1csc(NC(=O)CSc2nsc(SCC(=O)Nc3nc(C)cs3)c2C#N)n1	-9	-4.4*	0.26	0.43	0.31	-2
Fc1c(F)c(F)c(N=Cc2ccc3ncccc3c2)c(F)c1F	x	x	x	x	0.12	x
Cc1ccc(-c2csc(NC(CO)c3nc4ccccc4n3CCOCCO)n2)cc1 (stereo not given)	x	x	-0.67	2.8*	x	x
CCCSC1=C(C#N)C(c2cccs2)C(C(=O)Nc2ccccc2)=C(C)N1 (stereo not given)	-12	-1.2	-2.7*	-1.3	-0.58	-11
c1ccc2c(c1)CCN(c1nc(CN3CCOCC3)nc3sc4c(c13)CCCC4)C2	x	x	x	x	-1.5	x

From PubChem
